The source of these data is PubChem BioAssay AID1851 (National Center for Advancing Translational Sciences (NCATS), 2009).

Broadly, the AC50 is the midpoint of the concentration-response curve, whichever way the signal moves.

The structures appear in SMILES notation. Out of some 16,000 compounds screened, about 4,000 (25%) were called active. Roughly 26% stayed inconclusive and do not appear here. These entries were drawn from the full list. Unmarked numbers belong to inactive results. Calls come from the whole dose curve; as a rule, active = well fitted curve in the direction sought with a large enough effect; inconclusive = small, poorly fitted or top-dose-only effect, or effect the other way; inactive = no such curve, though single readings can be large or run the other way.
% is set by controls: 0 for no effect and ±100 for the full control effect.

Cytochrome P450 2C9 (Homo sapiens), sequence (P11712 whole entry, looked up): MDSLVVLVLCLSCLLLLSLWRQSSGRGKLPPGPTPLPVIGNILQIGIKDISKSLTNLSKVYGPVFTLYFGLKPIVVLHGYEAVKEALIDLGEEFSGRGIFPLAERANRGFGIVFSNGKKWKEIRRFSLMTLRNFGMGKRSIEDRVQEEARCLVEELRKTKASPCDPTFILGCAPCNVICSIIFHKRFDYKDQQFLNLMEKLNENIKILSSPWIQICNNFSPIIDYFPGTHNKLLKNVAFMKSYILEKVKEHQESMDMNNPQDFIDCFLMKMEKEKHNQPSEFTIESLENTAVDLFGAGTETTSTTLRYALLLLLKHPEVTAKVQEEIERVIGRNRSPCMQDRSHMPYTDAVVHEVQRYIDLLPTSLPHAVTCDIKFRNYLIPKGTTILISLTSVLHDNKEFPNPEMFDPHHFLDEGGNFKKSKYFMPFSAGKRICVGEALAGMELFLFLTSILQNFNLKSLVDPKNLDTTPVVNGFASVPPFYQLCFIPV

The test concerns the target Cytochrome P450 2C9 (Homo sapiens) (UniProt P11712). Nature of the test: Cytochrome panel assay with activity outcomes. Conditions: recombinant CYP, pro-luciferin dealkylation, luminescence, p450-cyp2c9; series mostly up to 57.1 µM.
In the case of `Cc1ccc(OCC(=O)NNC(=O)CCC(=O)NCc2ccccc2)cc1`, the AC50 entry is “inactive”.

As to `Cc1cccc2sc(NC(=O)C3c4ccccc4Oc4ccccc43)nc12`, the AC50 was 1.26 µM (active).

As for `COC(=O)c1ccc(C#CC(NP(=O)(c2ccccc2)c2ccccc2)c2ccccc2)cc1` (centres undefined), the AC50 was 10 µM (active). On the same count and under the same terms, next, `O=C(NC(NCc1ccccc1)C(Cl)(Cl)Cl)c1cccnc1` (centres undefined): 14.1 µM (active).

In the case of `CCCn1c(=O)c2[nH]c(C3CCCC3)nc2n(CCC)c1=O`, the AC50 result is “inactive”. Turning to `CC(C)CN(Cc1c(O)ccc2c3c(c(=O)oc12)CCC3)CC(C)C`, the AC50 was 28.2 µM (active). For `COc1ccc(CNC(=O)Cc2csc(Nc3nc(=S)[nH]c4ccccc34)n2)cc1`, the AC50 was 0.224 µM (active). On to `CCN(CC)CCCCCCCCOC(=O)c1cc(OC)c(OC)c(OC)c1`, for which the AC50 result was “inactive”. On to `O=C(c1cccc(F)c1)N1CCC2(CC1)CCN(c1ncccn1)CC2`, for which the AC50 is 12.6 µM (active).

On to `Nc1nc(Sc2ccc([N+](=O)[O-])c3nonc23)c2[nH]cnc2n1`, for which the AC50 is 3.16 µM (active).

Turning to `COc1ccccc1NC(=O)[C@H](COCc1ccccc1)NC(=O)OC(C)(C)C`, the AC50 was 7.94 µM (active). For `CC(=O)[C@H]1CC[C@@H]2[C@H]3CC=C4C[C@@H](O)CC[C@]4(C)[C@H]3CC[C@]12C`, the AC50 result is “inactive”. Still for that read-out and setting: next, `CC1(C)CC(=O)C(CCCN2C(=O)c3ccccc3C2=O)C(=O)C1`: 17.8 µM (active).

With `O=c1c2ccccc2nc2n1CCc1c-2[nH]c2ccccc12`, the AC50 result is “inactive”. Regarding `O=C(O)c1ccc2c(c1)C(=O)N(C(Cc1ccc(O)cc1)C(=O)O)C2=O` (centres undefined), the AC50 result was “inactive”. Take `c1nc(NCCN2CCOCC2)c2cc(-c3ccoc3)ccc2n1`: the activity, negative = inhibition is -2.85% [at 2.29 µM]. For `CN1CCc2cc(Cl)c(O)cc2[C@@H](c2ccccc2)C1`, the AC50 entry is “inactive”. For `C/C(CCN1CCCCc2nc(C)c(C)cc21)=N\OC[C@@H](O)COCc1ccco1`, the activity, negative = inhibition was -10.7% [at 11.4 µM]. For the compound `S=c1c2[nH]cnc2ncn1CCSc1ncnc2nc[nH]c12`, the activity, negative = inhibition is -0.398% [at 11.4 µM]. Turning to `N[C@H](C(=O)O)[C@@H]1[C@@H](C(=O)O)C1(F)F`, the AC50 entry was “inactive”. For the compound `CCOC(=O)N1CCN(c2nc(-c3ccco3)cc(C(F)(F)F)n2)CC1`, the AC50 is 1.12 µM (active). Consider `CC(C)CO[C@H](c1ccc2c(c1)OCO2)[C@H](C)Br`, for which the AC50 is 2 µM (active). On the same count and under the same terms, with `O=C(CCCCCn1c(=O)[nH]c2ccsc2c1=O)NCc1ccc2c(c1)OCO2` the figure was 4.47 µM (active); with `O=C(c1cnccn1)N1CCC[C@@]2(CCN(c3ccccn3)C2)C1`, “inactive”; with `CC(C)Oc1ccc(C(=O)Nc2ccc(NC(=O)c3ccco3)c(Cl)c2)cc1`, 14.1 µM (active). On the same count and under the same terms, next, `Cc1ccc(C(=O)NNC(=O)c2cc3cc4ccccc4nc3s2)cc1`: “inactive”; `O=C(Nc1cccc(F)c1)N1CCCC2(CCN(C(=O)c3cnccn3)CC2)C1`: “inactive”.

With `COc1ccccc1N1CCN(C(=O)/C=C/c2ccc3c(c2)OCO3)CC1`, the AC50 is 14.1 µM (active). For `O=C(O)[C@H]1CN(CCCP(=O)(O)O)CCN1`, the AC50 entry was “inactive”. As to `O=C(CN1CCN(c2ccc(Cl)cc2)CC1)Nc1ccc(F)c(F)c1`, the AC50 was 3.55 µM (active). For the compound `C[C@@H](C(=O)O)c1ccc(C[C@@H]2CCCC2=O)cc1`, the AC50 result is “inactive”. Still for that read-out and setting: with `O=C(c1coc2ccccc2c1=O)N1CCN(c2cccc(C(F)(F)F)c2)CC1` the figure was 12.6 µM (active). Still for that read-out and setting: with `O=C(Nc1ccc2ccccc2c1)c1onc2c1CCCC2` the entry was “inactive”; with `O=C1CC(c2ccc(F)cc2)Cc2nc(NCC3CCCO3)ncc21` (centres undefined), 12.6 µM (active); with `Fc1ccc(-c2[nH]ncc2-c2nnnn2-c2ccccc2)c(F)c1`, 7.94 µM (active).

As for `O=C(O)/C=C\c1cnc[nH]1`, the AC50 result was “inactive”.

For the compound `Cc1c(N(C)C)c(=O)n(-c2ccccc2)n1C`, the activity, negative = inhibition is 2.35% [at 25.6 µM].

For the compound `O=C(NCCc1ccc(Cl)cc1)c1ncn[nH]1`, the AC50 result is “inactive”.

On to `C=C[C@H](N)CCC(=O)O`, for which the AC50 entry is “inactive”. As to `c1ccc2c(CSCCc3ccncc3)cccc2c1`, the AC50 was 0.0631 µM (active). The same measure, in the same setting: with `CN(C)CCCN1CC(C(=O)O)CC1=O` (centres undefined) the entry was “inactive”; with `ON(CCc1ccncc1)Cc1ccccc1`, 3.98 µM (active); with `OCCCCNCc1ccc(OCc2ccccc2Cl)cc1`, “inactive”. For the compound `Clc1ccccc1C(Nc1cnccn1)Nc1cnccn1`, the activity, negative = inhibition was 1.92% [at 11.4 µM]. With `Nc1ccc(C(=O)C[C@H](N)C(=O)O)cc1O`, the activity, negative = inhibition was -13.6% [at 11.4 µM]. On to `OC[C@@H]1O[C@@H](N2CCN([C@@H]3O[C@@H](CO)[C@@H](O)[C@H](O)[C@H]3O)CC2)[C@@H](O)[C@H](O)[C@H]1O`, for which the activity, negative = inhibition is 7.18% [at 11.4 µM]. On to `CC(CO)(CO)Nc1ncnc2ccccc12`, for which the activity, negative = inhibition was 15.3% [at 11.4 µM]. Still for that read-out and setting: with `Cc1cccc(CNc2ncncc2-c2ccc(C(=O)N(C)C)cc2)c1` the figure was 2.16% [at 2.29 µM]. For the compound `C#CCCCO/N=C1/C[C@@H](O)[C@@H](O)[C@@H]2[C@@H]3C(=O)N(CC)C(=O)[C@H]3CC[C@H]12`, the activity, negative = inhibition is 3.17% [at 11.4 µM]. Regarding `O=C(O)c1c2ccccc2cc2ccccc12`, the AC50 entry was “inactive”. For the compound `COc1cccc(Cn2c(=O)c(CCc3ccccc3)nc3cnc(N(C)C)nc32)c1`, the half-maximal activity concentration (AC50) is 10 µM (active). Turning to `COc1cccc(-c2nnc3n2N=C(C(C)(C)C)CS3)c1`, the AC50 was 17.8 µM (active). Consider `CCC#CCOCC(=O)Nc1ccccc1`, for which the AC50 entry was “inactive”. With `CCOC(=O)N/N=C1/C[C@@H](O)[C@@H](O)[C@@H]2[C@@H]3C(=O)N([C@@H](C)c4ccccc4)C(=O)[C@H]3CC[C@@H]12`, the activity, negative = inhibition was 20.5% [at 11.4 µM].

With `CCc1ccc(N2CC(C(=O)N/N=C/c3cccc([N+](=O)[O-])c3)CC2=O)cc1` (centres undefined), the AC50 was 3.55 µM (active). Still for that read-out and setting: with `Cc1ccccc1NC(=O)OCc1cn(-c2ccc(Cl)cc2)nn1` the entry was “inactive”; with `O=C(c1ccncc1)N1CCC2(CC1)CN(c1ncccn1)C2`, “inactive”. Still for that read-out and setting: next, `NCCS`: “inactive”; `CC1CCN(CC[C@H]2CCCN2S(=O)(=O)c2cccc(O)c2)CC1`: “inactive”. `NC(=O)c1cc[n+](CC2=C(C(=O)O)N3C(=O)[C@@H](NC(=O)[C@H](c4ccccc4)S(=O)(=O)[O-])[C@@H]3SC2)cc1`: the AC50 result was “inactive”.

In the case of `Cc1cnc(CNc2nc(-c3cccnc3)nc3ccccc23)cn1`, the activity, negative = inhibition is 16.9% [at 2.29 µM]. As for `CN(Cc1ccco1)c1cc(-c2ccccc2Cl)ncn1`, the activity, negative = inhibition is -2.34% [at 2.29 µM]. On to `O=C(CCN1C(=O)c2ccccc2C1=O)NC(=S)Nc1cccc(Cl)c1`, for which the AC50 is 10 µM (active). As for `COc1ccc(OC)c2[nH]c(=O)c(CCNS(=O)(=O)c3ccc(Cl)cc3)cc12`, the concentration at half-maximal activity (AC50) is 2.24 µM (active). Consider `CN(Cc1ccco1)c1nc(-c2cccnc2)nc2ccccc12`, for which the activity, negative = inhibition was -8.92% [at 2.29 µM]. For `Cc1ccc(Cn2nnc3c(=O)[nH]c(C4CCN(C(=O)Cc5cccs5)CC4)nc32)cc1`, the AC50 was 0.708 µM (active). Take `CC(C)NC(=O)N1CC[C@@]2(CCCN(C(=O)c3csnn3)C2)C1`: the AC50 entry was “inactive”. For the compound `COc1cccc(C(=O)Nc2ccc(NC(=O)c3ccco3)cn2)c1`, the AC50 was 14.1 µM (active). For the compound `CCOC(=O)CNS(=O)(=O)c1cc(-c2nn(C)c(=O)c3ccccc23)ccc1C`, the AC50 is 0.316 µM (active).

As for `Cc1ccc(C(=O)COC(=O)CNC(=O)Cc2ccccc2)cc1[N+](=O)[O-]`, the AC50 is 14.1 µM (active). Still for that read-out and setting: with `CC(C)(C)CC(C)(C)c1ccc(OCOCCOCCO)c(Cc2cc(C(C)(C)CC(C)(C)C)cc(Cc3cc(C(C)(C)CC(C)(C)C)ccc3OCOCCOCCO)c2OCOCCOCCO)c1` the entry was “inactive”. On the same count and under the same terms, next, `O=C(NN1C(=O)c2ccccc2C1=O)C1CCCCC1`: “inactive”. Take `Nc1nc2c(c(=O)[nH]1)N(C=O)[C@H](CNc1ccc(C(=O)N[C@@H](CCC(=O)O)C(=O)O)cc1)CN2`: the AC50 result is “inactive”.

Turning to `Cc1cccc(C)c1NC(=O)N1CCC(N2CCCCC2)CC1`, the AC50 result was “inactive”.

Regarding `CN1CCN(c2ncnc3ccc(-c4ccc5c(c4)OCO5)cc23)CC1`, the activity, negative = inhibition was 14.7% [at 2.29 µM]. Take `NCC[C@H]1CCC[C@H](CCN)N1`: the AC50 entry is “inactive”. In the case of `COc1ccc(-n2c(=O)c(-c3cccc(F)c3)nc3cncnc32)cc1`, the AC50 entry was “inactive”. The same measure, in the same setting: next, `CCC(=O)Nc1nonc1-c1nc2ccccc2n1N(C(=O)CC)C(=O)CC`: 10 µM (active); `Cc1ccc(CNC(=O)CCc2c(C)nc3ncnn3c2C)cc1`: “inactive”.

Take `CN(C)c1ccc2nc3c(C(=O)O)cc(=O)c(O)c-3oc2c1`: the activity, negative = inhibition was -29.4% [at 11.4 µM]. As to `COC(=O)[C@H](CCSC)NC(=O)C/C=C\[C@@H](C)[C@@H](CO)OC`, the activity, negative = inhibition was -1.66% [at 11.4 µM]. On to `C(=N/Nc1nnc2c(n1)[nH]c1ccccc12)/c1cccnc1`, for which the activity, negative = inhibition is -16.8% [at 11.4 µM]. Consider `Oc1ccc(Cl)cc1Cc1cc(Cl)cc(Cc2cc(Cl)ccc2O)c1O`, for which the AC50 was 2.51 µM (active). Same read-out and setting: with `Fc1ccc(-c2cnc(-c3cccs3)o2)cc1` the figure was 12.6 µM (active). Consider `CCOC(=O)N/N=C1/C[C@@H](O)[C@@H](O)[C@@H]2[C@@H]3C(=O)N(Cc4ccc5c(c4)OCO5)C(=O)[C@H]3CC[C@H]12`, for which the activity, negative = inhibition was -5.83% [at 11.4 µM]. On the same count and under the same terms, with `C[N+](C)(N)CCC[N+](C)(C)N` the figure was 15.9% [at 11.4 µM]. On to `Clc1ccc(Cn2c(CN3CCCC3)nc3ccccc32)cc1`, for which the AC50 result was “inactive”.

In the case of `COc1ccc(-n2c(=O)c(-c3cc(F)cc(F)c3)nc3cnc(N4CCNCC4)nc32)cc1`, the AC50 result is “inactive”. `O=S(=O)(c1ccccc1)N1CCC2(CC1)CN(Cc1nccs1)C2`: the AC50 result was “inactive”.

For the compound `CN(C)CCNc1nc2c(c(=O)n(C)c(=O)n2C)n1C`, the activity, negative = inhibition was 4.45% [at 11.4 µM]. The same measure, in the same setting: next, `CO[C@H]1COC(=O)C/C=C\[C@@H](C)COC(=O)[C@@H](OCc2ccccc2)/C=C\[C@@H]1C`: -24.9% [at 11.4 µM]. As to `O=c1c(-c2ccccc2)nc2cncnc2n1-c1ccccc1`, the AC50 is 15.8 µM (active). As to `CN(C)Cc1ccccc1-c1nc(N2CCOCC2)c2ccccc2n1`, the activity, negative = inhibition was 5.66% [at 2.29 µM]. For `Cc1ccc(NC(=O)c2sc3ccccc3c2Cl)nc1`, the AC50 entry was “inactive”.
